Assay: Peg3 promoter luciferase inhibitors, potency, dose response, cell-based, HeLa, CREF/GAPDH counter-screen panel (AID 624167)
Conditions: CREF/GAPDH counter-screens; run 1, dose range 1, at 100 µM (top of the series)

Structure (SMILES)	inhibition
COc1ccc(/C=C2/CCCC(CN(C)C)C2=O)cc1 (stereo not drawn)	80%
Cc1ccc(/C=C2\SC(=S)N(CCCC(=O)Nc3ccccn3)C2=O)cc1	80.2%
O=C(CNC(=O)C(c1ccccc1)c1ccccc1)N/N=C/c1ccc(O)cc1O	30.2%
O=C(N/N=C\c1c(O)ccc2ccccc12)c1ccc(Cn2cccn2)o1	34.1%
Nc1nonc1-n1nnc(C(=O)N/N=C/c2cc(Br)ccc2O)c1CNc1ccccc1	70.2%
CC(C)CCCCCCCCCCCCC(=O)NCC(=O)NC1C(O)C(O)C(Nc2ncnc3nc[nH]c23)OC1C(O)CO (stereo not drawn)	94.6%
Oc1[nH]c2ccc(Br)cc2c1N=NC(=S)N1CCOCC1	75.3%
CCCCCCCn1c(=N)n(CC(=O)c2ccco2)c2ccccc21	92.5%
Cc1cc(C(=O)Nc2cccc(C(=O)O)c2)oc1C	89.9%
O=C(O)c1ccc(N/N=C/c2ccc3c(c2)OCO3)cc1	96.9%
Cc1ccc(OCC(=O)c2cc(C)n(-c3ccccc3)c2C)c([N+](=O)[O-])n1	73%
Cc1ccc(-n2c(N)c(C(=O)Nc3c(C)n(C)n(-c4ccccc4)c3=O)c3nc4ccccc4nc32)cc1	77.5%
COc1cccc(OC)c1C(=O)Nc1cc(C)nn1-c1nc2ccccc2[nH]1	50.8%
C=CCn1c(C)cc(C(=O)COc2ccc(C)nc2[N+](=O)[O-])c1C	51.5%
C=CCn1c(COc2ccccc2)nnc1SC(C)C(=O)N/N=C/c1cc(Cl)ccc1O (stereo not drawn)	65%
COc1cc(C(=O)N/N=C(\c2ccccc2)c2ccccn2)cc(OC)c1OC	20%
O=C(Nc1ccc(Cc2ccncc2)cc1)c1ccc([N+](=O)[O-])o1	88.7%

Structure (SMILES)	inhibition
COC1CC(C)C(OC)c2cc(O)cc(c2O)NC(=O)C(C)=CC=CC(C)C(OC(N)=O)C(C)=CC(C)C1OC (stereo not drawn)	87.1%
O=C(CNc1ccccc1)N/N=C/c1c(O)ccc2ccccc12	57%
CS(=O)(=O)c1ccc(-c2sc3ccccc3c2C#CCCO)cc1	90.1%
CC(=O)NC(c1ccc(Cl)cc1)c1ccc2cccnc2c1O (stereo not drawn)	69.3%
CC(C)CC1C(=O)N(Cc2cn(Cc3ccco3)nn2)CCS(=O)(=O)N1Cc1ccc(-c2ccc(F)cc2)cc1 (stereo not drawn)	60.2%
COc1ccc(NC(=O)c2cc(-c3ccccn3)nc3ccccc23)cc1S(=O)(=O)N(C)C	48.4%
O=C(N/N=C/c1c(O)ccc2ccccc12)c1ccc(CO)nc1	-8.84%
CN(C)S(=O)(=O)c1ccc(-c2csc(N/N=C/c3ccc(O)cc3)n2)cc1	91.3%
O=c1cnnc(N/N=C/c2ccccn2)[nH]1	3.68%
CN(C)c1c([N+](=O)[O-])cc(N2C(=O)C=CC2=O)cc1[N+](=O)[O-]	98.9%
CCCC(=O)NC(c1ccc(OC)cc1)c1ccc2cccnc2c1O (stereo not drawn)	67.4%
CCC(C)Cn1c(O)cc2nn(-c3nc4ccccc4s3)c(=O)c-2c1C (stereo not drawn)	99.6%
O=C(O)c1ccc(N/N=C/c2ccc3nccnc3c2)cc1	99%
N=c1n(CC(=O)c2ccc([N+](=O)[O-])cc2)c2ccccc2n1Cc1ccc(Cl)cc1	86%
COc1cc(CNCCCN2CCOCC2)cc(Br)c1OCc1ccc(Cl)cc1	99.6%
NS(=O)(=O)c1ccc(CCNc2nn3c(-c4ccc(F)c(Cl)c4)cnc3s2)cc1	73.4%
